# Test results published in PubChem BioAssay AID640 (Columbia University Molecular Screening Center, 2007).
# In all, about 96,000 compounds went through this assay and about 200 (0.21%) were called active. This excerpt belongs to a sample that is enriched for actives. A number with no mark means an inactive call.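 The calls were made as follows: active = inhibition at 2 µM at or above a set limit, the screen mean plus 3 SD (cut at about 24% in these data); inactive = the rest.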
# Biological target: Tyrosine-protein phosphatase non-receptor type 22 (Homo sapiens) (UniProt Q9Y2R2)
# Test: PTPN22 phosphatase inhibitors, primary screen, biochemical, DiFMUP fluorescence, 2 µM (AID 640);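 also: 0% = DMSO with enzyme and 100% = enzyme fully blocked by orthovanadate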
# Conditions: recombinant LYP catalytic domain, at 2 µM, stronger effect = higher value
# Chain of Tyrosine-protein phosphatase non-receptor type 22 (Homo sapiens) (Q9Y2R2 whole entry, looked up): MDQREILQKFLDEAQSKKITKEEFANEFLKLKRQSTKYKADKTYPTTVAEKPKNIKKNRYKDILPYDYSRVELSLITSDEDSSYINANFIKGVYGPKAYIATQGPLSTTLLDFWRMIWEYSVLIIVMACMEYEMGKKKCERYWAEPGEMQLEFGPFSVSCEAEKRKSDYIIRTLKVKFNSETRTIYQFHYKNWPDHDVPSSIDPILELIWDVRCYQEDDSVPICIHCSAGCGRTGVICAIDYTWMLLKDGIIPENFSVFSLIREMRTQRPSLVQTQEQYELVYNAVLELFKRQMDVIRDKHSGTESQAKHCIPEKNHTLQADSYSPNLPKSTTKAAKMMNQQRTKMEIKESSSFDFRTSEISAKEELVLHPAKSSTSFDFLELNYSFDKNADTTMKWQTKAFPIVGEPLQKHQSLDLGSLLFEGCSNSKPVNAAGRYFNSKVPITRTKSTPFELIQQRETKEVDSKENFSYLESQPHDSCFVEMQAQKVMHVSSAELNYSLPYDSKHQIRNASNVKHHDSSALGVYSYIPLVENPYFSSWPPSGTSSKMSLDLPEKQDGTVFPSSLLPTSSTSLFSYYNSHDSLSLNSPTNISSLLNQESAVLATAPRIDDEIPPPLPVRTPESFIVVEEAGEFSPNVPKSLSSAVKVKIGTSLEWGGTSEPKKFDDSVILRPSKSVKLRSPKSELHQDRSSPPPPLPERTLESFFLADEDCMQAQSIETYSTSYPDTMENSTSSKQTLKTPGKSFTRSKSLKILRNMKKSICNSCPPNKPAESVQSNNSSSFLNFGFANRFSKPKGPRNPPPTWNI
row,Compound,inhibition
1,CCCCCCc1cc2cc(-c3nnc(-c4cccc(OC)c4)o3)c(=O)oc2cc1O,30.9% (active)
2,COc1ccc(-c2noc(CSc3ccc(C)cc3)n2)cc1,6.7%
3,O=C(c1cccc2ccccc12)N1CCN(c2ccccc2F)CC1,-10.2%
4,COc1ccc(Oc2c(Cl)cnn(-c3ccccc3)c2=O)cc1,-10.1%
5,Clc1ccccc1SCc1nc2ccccc2[nH]1,2.7%
6,O=C(Nc1cccc(NC(=O)c2ccco2)c1)c1cnccn1,-8.1%
7,CCc1ccc2c(c1)C1(NN=C(c3ccccc3)S1)C(=O)N2 (stereo not drawn),15.3%
8,CC(C)(C)NC(=O)CSC(=Nc1ccccc1F)NC#N,11.7%
9,COc1ccc(CNCCCO)cc1OC,2.8%
10,COc1ccccc1NC(=O)CSc1nnc(C)n1CC1CCCO1 (stereo not drawn),-14.6%
11,CCCCN1C(=O)/C(=C2/C=CC=CN2C)SC1=S,-5.6%
12,Cc1ccc2c(Cl)c(C(=O)NCCCn3ccnc3)sc2c1,-1.4%
13,O=C(NCc1ccco1)C1(c2ccc(Cl)cc2)CCCC1,-8.9%
14,COc1ccc(/C(O)=C2\C(=O)C(=O)N(Cc3ccco3)C2c2ccc(OC)cc2OC)cc1 (stereo not drawn),3%
15,O=C(CSc1ccccc1)Nc1ccc(NC(=O)c2ccco2)cc1,8.9%
16,Cc1ccc(CN(C(=O)c2sc3ccccc3c2Cl)C2CCS(=O)(=O)C2)cc1 (stereo not drawn),3.5%
17,CCOc1cccc(NC(=O)Cn2nc(-c3ccc4c(c3)OCCO4)ccc2=O)c1,7.6%
18,Cc1ccc(CN2CCN(/N=C/c3ccco3)CC2)c(C)c1,6.2%
19,CCCCc1nnc(NC(=O)CS(=O)(=O)Cc2ccccc2)s1,3.6%
20,CC1=NN(C(C)C)C(=O)C1,1.5%
21,Fc1ccccc1COc1ccccc1CNCc1ccncc1,4.4%
22,Oc1ccc2ccc3cccc[n+]3c2c1,2.8%
23,O=C(/C=C/c1ccccc1)N/C(=C/c1ccccc1)C(=O)Nc1ccccc1O,10%
24,Cn1c(=O)c2c(nc(N3CCOCC3)n2CCNC2=NCCC2)n(C)c1=O,-6.1%
25,O=C(CC(O)(C(F)(F)F)C(F)(F)F)Nc1ccc(Cl)c(Cl)c1,-2.3%

row,Compound,inhibition
1,COn1c(=O)c(=O)n(OC)c2ccccc21,3.4%
2,O=C(CN1CCN(S(=O)(=O)c2ccc(Cl)s2)CC1)NCc1ccc(Cl)cc1,-18.4%
3,O=C(/C=C/NNC(=O)c1cccc(Br)c1)c1ccccc1,5.3%
4,Cc1ccc(Cl)cc1NC(=O)COC(=O)C1CCCCC1,-5.7%
5,COC(=O)c1c(CCl)noc1C(=O)NC(C)C,-0.4%
6,CCOC(=O)NNC(=O)c1ccc(Cl)cc1,-7.6%
7,O=C(Nc1ccccc1C(=O)NCCCn1ccnc1)c1ccc(Cl)cc1Cl,4.3%
8,Cc1ccc(-n2c(C)cc(/C=N/Nc3ccc([N+](=O)[O-])cn3)c2C)c(C)c1,11.5%
9,CC(=O)Oc1ccc(C(C)=O)c2c1OCCO2,-11.9%
10,COc1ccc(CN2CCn3ncc(C(=O)Nc4ccc(Cl)cc4Cl)c3C2=O)cc1,-3.3%
11,O=c1onc(-c2cccs2)n1Cc1ccccc1,6.3%
12,CNC(=O)c1nnc(Cc2ccc(Cl)cc2)o1,-2.1%
13,Cc1ccc(OCC(=O)N/N=C/c2ccncc2)cc1,10.7%
14,COc1ccc(Nc2cc(=O)oc3ccccc23)cc1,5%
15,Cc1nc2cc(NC(=O)NCc3ccccc3)ccc2o1,-5.6%
16,CCN1C(=O)/C(=C2/Sc3ccc(OC)cc3N2C)SC1=Nc1ccc(C)cc1,-28%
17,CC(C)n1c(-c2cccs2)nc2ccccc21,-3.5%
18,COC(=O)CNC(c1ccccc1Cl)c1cc(Br)ccc1NC(=O)CCN1CCOCC1 (stereo not drawn),7.7%
19,O=C(CCCN1C(=O)c2ccccc2C1=O)Oc1ccc(Cl)cc1,4.1%
20,CCOc1c2ccc(C(=O)NC3CCCc4ccccc43)cc2nn1CC (stereo not drawn),-7.5%
21,CCOC(=O)C(Sc1ncc(C#N)c(N)n1)C(C)C (stereo not drawn),4.5%
22,CC1CCCCN1S(=O)(=O)c1ccc(C(=O)Nc2nnc(-c3cccs3)o2)cc1 (stereo not drawn),17.2%
23,O=C(Oc1ccccc1)Oc1ccc2c(c1)oc(=O)c1ccccc12,-1.7%
24,O=C(c1ccc(F)cc1)c1c[nH]c(C(=O)NCc2cccnc2)c1,-21.4%
25,CS(=O)(=O)N(CC(=O)Nc1ccc(Cl)c(Cl)c1)C1CCCCC1,-10%

row,Compound,inhibition
1,Cc1cccc(-n2ncc(C#N)c2-n2cccc2)c1,-13.4%
2,Cc1ccccc1C(=O)N1CCC(C(=O)Nc2ccc(S(=O)(=O)N(C)C(C)C)cc2)CC1,3.5%
3,O=C(CCl)NNc1cccc(Cl)n1,2.9%
4,c1ccc(CC2CCN(c3nc4ccccc4n4cnnc34)CC2)cc1,7.3%
5,Cc1cc(C)c(NC(=O)CN2CCOCCOCCOCCOCC2)c(C)c1,3.4%
6,CCOc1cc(C(=O)Nc2c(C)ccc3nsnc23)cc(OCC)c1OCC,-14.9%
7,COc1ccc(-n2c(C)csc2=S)cc1,-3.8%
8,Cc1oc(-c2ccccc2Cl)[n+]([O-])c1C,-4.8%
9,O=C(Nc1ccc2sc3ccccc3c(=O)c2c1)c1ccccc1Cl,1.6%
10,CC(=O)c1c(C)[nH]c(C(=O)NCc2ccc(C)cc2)c1C,3.9%
11,Cc1csc2ncc(C(=O)N(Cc3ccccc3)c3ccccn3)c(=O)n12,-3.8%
12,Cc1nnc(NC(=O)Nc2ccc(Cl)c(Cl)c2)s1,24.4% (active)
13,CCCn1nnc(NC(=O)COc2ccc(CC)cc2)n1,14.5%
14,O=C1N=C(N2CCOCC2)S/C1=C\C=C/c1ccccc1,0.2%
15,Cc1nc2ccccc2n1C(=O)N1CCOCC1,1.2%
16,Cc1ccc(-c2nc3ccccc3[nH]2)cc1N,0.9%
17,Cc1ccc(S(=O)(=O)N(CC(=O)N2CCc3ccccc3C2)c2cccc(Cl)c2)cc1,4.6%
18,COc1ccc(OCC(=O)NN2Cc3ccccc3C2=N)cc1,8.2%
19,CCOCCCNC(=O)C(NC(=O)c1ccc(=O)[nH]c1)c1ccc(C)cc1 (stereo not drawn),3%
20,CCOC(=O)c1[nH]c(C)c(C(=O)OCC(=O)N2c3ccccc3CC2C)c1C (stereo not drawn),2.3%
21,O=C(Cn1c(-c2ccc(Cl)cc2)noc1=O)N1CCN(c2ccccc2F)CC1,27.2% (active)
22,O=C(Nc1ccon1)c1sc2ccccc2c1Cl,-12.9%
23,CCNC(=S)N1CCN(C(=O)c2ccco2)CC1,-9.6%
24,c1ccc(-c2nccc(-c3ccc(-n4cnc5ccccc54)cc3)n2)nc1,39.8% (active)
25,C=CCOC(=O)C1=C(C)NC(SCC(=O)OCC)=C(C#N)C1c1ccc(C)cc1 (stereo not drawn),-1.5%

row,Compound,inhibition
1,CCOC(=O)c1nc(Nc2ccc(C(=O)OC)cc2)c2ccccc2n1,1.7%
2,COCc1cc(C(C)=O)ccc1OC,7.3%
3,O=C(N/N=C/c1ccsc1)c1cc(O)cc(O)c1,4.4%
4,CC(c1ccco1)N(C(=O)Nc1ccccc1)C1CCCCC1 (stereo not drawn),-2%
5,COc1ccc2nc(SCC(=O)Nc3c(C)cc(C)cc3C)[nH]c2c1,-3.6%
6,CCOc1ccc(N=C2NC(=O)S/C2=C\c2ccc(O)cc2)cc1,-3.4%
7,O=C(c1cccc(F)c1)N1CCN(c2ccc([N+](=O)[O-])c(N3CCCCC3)c2)CC1,8.1%
8,CCNc1nc(NC(C)C)nc(OCCOC(=O)c2ccccc2)n1,-0.4%
9,Cc1cc(S(=O)(=O)NC2CCCCC2)ccc1OCC(=O)NCc1cccnc1,-9.7%
10,Cc1cnc(NC(=O)C2CCCC2)s1,-5.5%
11,O=C(NCCCCc1ccccc1)C1CC(c2ccc([N+](=O)[O-])cc2)=NO1 (stereo not drawn),-3.2%
12,Cc1cc([N+](=O)[O-])c(NC2CCCCC2)c([N+](=O)[O-])c1,6.5%
13,O=C1CSC(c2ccc(Cl)cc2)N1 (stereo not drawn),-5.4%
14,Cc1cccc(NC(=O)N(Cc2cc3cc(C)cc(C)c3[nH]c2=O)CC2COCCO2)c1 (stereo not drawn),2.6%
15,Cc1cc(Cl)c(S(=O)(=O)N(C)C)cc1OCC(N)=O,-3.7%
16,Cc1ccc(NC(=O)CSCC(=O)N2CCOCC2)cc1,-3.1%
17,CN(C)c1nc(N)nc(CSc2ccccn2)n1,-6.7%
18,Cn1cc([N+](=O)[O-])c(C(=O)Nc2ccc3c(c2)OCCO3)n1,3.8%
19,Cn1nnnc1SCC(=O)Nc1ccccc1C(=O)NC1CC1,11.6%
20,O=C(c1ccc(CN2CCOCC2)cc1)N1CCN(c2ccccc2F)CC1,-7.2%
21,CCSc1nnc(NC(=O)c2ccc(C)cc2)s1,-2.4%
22,Cc1nc(NC(=O)CN(C)S(=O)(=O)c2ccc(Cl)cc2)sc1C,6.8%
23,CCOC(=O)C1CN(S(=O)(=O)c2ccc(F)cc2)C1,8.4%
